High-throughput results (PubChem)
CYP2C19 activ: increases human CYP2C19 enzyme activity | P33261 | recombinant CYP2C19, luciferin-H EGE luminescence; active compounds read high; 0 = fully inhibited enzyme, 1 = untreated enzyme | activation factor at 5 µM | 96,000 tested, under 10 active;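 active = activation factor of at least 2 at 5 µM in the primary screen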
CYP2C9 activ: CYP2C9 (human) activation | 96,000 tested, 1.4% active | recombinant CYP2C9, luciferin-H conversion, luminescence; active compounds read high; factor 1 = untreated enzyme, 0 = blocked | activation factor at 5 µM | P11712;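 active = activation factor of 2 or more for CYP2C9 at a 5 µM dose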
Target sequence (P11712 whole entry, looked up): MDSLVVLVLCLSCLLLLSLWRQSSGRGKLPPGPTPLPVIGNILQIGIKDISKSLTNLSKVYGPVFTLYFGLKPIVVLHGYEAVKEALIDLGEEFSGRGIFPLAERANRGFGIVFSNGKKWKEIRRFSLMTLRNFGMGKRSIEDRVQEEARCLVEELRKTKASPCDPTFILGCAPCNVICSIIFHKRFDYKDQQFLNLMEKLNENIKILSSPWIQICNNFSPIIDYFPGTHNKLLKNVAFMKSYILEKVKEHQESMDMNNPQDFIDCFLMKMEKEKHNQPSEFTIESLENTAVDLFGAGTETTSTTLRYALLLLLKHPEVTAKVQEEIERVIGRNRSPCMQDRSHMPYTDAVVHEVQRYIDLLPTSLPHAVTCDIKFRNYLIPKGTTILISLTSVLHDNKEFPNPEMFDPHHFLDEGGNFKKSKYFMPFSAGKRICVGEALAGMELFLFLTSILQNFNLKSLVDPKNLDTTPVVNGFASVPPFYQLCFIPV
CYP2C19 inhib: blocks human cytochrome P450 2C19; P33261; CYP2C19 Supersomes, luciferin-H EGE luminescence, 30 min; inhibition, % at 5 µM; 96,000 tested, 21% active;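 active = CYP2C19 inhibition above a set limit at 5 µM in the primary screen, cut at about 50% in these data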
CYP2C9 inh: blocks human cytochrome P450 2C9; CYP2C9 Supersomes, luciferin-H conversion, luminescence; inhibition, % at 5 µM; 96,000 tested, 20% active; AID 777;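 active = blocking of liver enzyme CYP2C9 beyond about 50% at 5 µM, limit read from the data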
Cav32 inh: human Cav3.2 channel inhibition, primary screen | 100,000 tested, 4% active | Cav3.2-expressing cells, Fluo-4 calcium fluorescence FDSS; active compounds read low | O95180 | B-score at 10 µM;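 active = single-dose well whose peak fluorescence ratio is a statistical outlier from its plate by either plate-standardised score or position-corrected B-score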
Hits are given with their value; . = inactive; / = no result given. Most compounds without a hit are left out; they make up all but 27% or so of the library.

SMILES	CYP2C19 activ	CYP2C9 activ	CYP2C19 inhib	CYP2C9 inh	Cav32 inh
N#Cc1c(N)nc2c(c1-c1ccccc1)CCCC2	.	.	.	.	.
O=C(Nc1ccccc1)N1CCc2ccccc21	/	/	/	/	.
C=CCn1c2ccccc2c2nnc(SCc3ccc4nonc4c3)nc21	.	.	84	84	.
CN(C)Cc1nc2c(c(=O)[nH]1)C1(CCCCC1)Cc1ccccc1-2	.	.	.	.	.
COCCn1c(SCC(=O)c2ccc(F)cc2)nnc1C(C)C	.	.	76	79	.
CN(C)S(=O)(=O)c1ccc(S(=O)(=O)N(CC(=O)Nc2ccccc2)CC2CCCO2)cc1 (stereo not given)	.	.	.	90	.
COc1cc2c(cc1OC)-c1nc3ccccc3c(=O)n1C(C)(C)C2	.	.	.	56	.
CCN(CC)CCNC(=O)CS(=O)Cc1nc(-c2ccc(C)cc2)oc1C (stereo not given)	.	.	.	.	.
O=C(N/N=C/c1ccc(O)c(O)c1O)/C(=C/c1ccc([N+](=O)[O-])cc1)NC(=O)c1ccccc1	.	.	.	.	.
COC(=O)c1ccc(Oc2cc(C)nc(NCc3ccccc3)n2)cc1	.	.	.	.	.
O=C(c1ccc(-n2cnnn2)cc1)N1CCCCC1	/	/	/	/	.
CN1CCN(CC(=O)Nc2ccc(Cl)cc2Cl)CC1	.	.	.	.	.
Cc1nc2cc(-c3ccc(Cl)cc3)nn2c(C)c1CCC(=O)NCc1ccco1	.	.	79.1	.	.
CC(C)N(C(=O)c1ccccc1-c1ccccc1)C(C)C	.	.	.	.	-4.62
COc1ccc(C2NC(=O)NC(O)(C(F)(F)F)C2C(=O)c2ccc(C)cc2)cc1 (stereo not given)	.	.	.	.	.
CC12CC(c3ccccc3O1)N(C(=O)c1ccco1)C(=S)N2c1ccc(F)cc1 (stereo not given)	.	.	63	.	.
COc1ccccc1CN1CC(C(=O)N2CCN(c3ccc(F)cc3)CC2)CC1=O (stereo not given)	.	.	.	.	/
COc1ccc(N(C)C(=O)CCS(=O)(=O)c2cccc3nonc23)cc1	.	.	.	.	.
CN(CC(=O)Nc1ccc(Cl)cc1)S(=O)(=O)c1cccc2cccnc12	.	.	.	68	.
CC(=O)Oc1cc2c(cc1Cl)C1(CC(c3ccccc3Cl)O2)CC(C)(C)NC(=S)N1 (stereo not given)	.	.	.	.	.
Cc1nn(C)c(Cl)c1NC(=O)OCc1ccc(Cl)cc1Cl	.	.	68	.	/
CCCCN=C(Nc1ccc(Cl)cc1)c1cccnc1	.	.	67	.	.
Cc1c(C(=O)N(C)C)sc(NC(=O)c2cc([N+](=O)[O-])cc([N+](=O)[O-])c2)c1C#N	.	.	.	.	.
COc1ccc(S(=O)(=O)CCc2nc3ccccc3s2)cc1	.	.	76	.	.
O=C(NCCCn1ccnc1)c1cc(C2CC2)on1	.	.	85	59	.
SMILES	CYP2C19 activ	CYP2C9 activ	CYP2C19 inhib	CYP2C9 inh	Cav32 inh
CCCC1CCC(C(=O)Nn2c(C)nc3ccccc3c2=O)CC1 (stereo not given)	/	/	/	/	.
Cc1cccc(C)c1OCC(O)CNC(C)(C)C (stereo not given)	.	.	.	.	.
CCC1(C)N=c2c(c(=O)n(C)c(=O)n2C)=NO1 (stereo not given)	.	.	.	.	.
CC1CCN(S(=O)(=O)Cc2ccccc2Cl)CC1	.	3.4	96	.	.
Cc1ccccc1Nc1nc(-c2sc(NC(=O)c3ccc([N+](=O)[O-])cc3)nc2C)cs1	.	.	52	.	.
CN(C)C(=O)NC(O)C(Cl)Cl (stereo not given)	.	.	.	.	.
CC(C)(C)NC(=O)Cn1nnc(-c2ccc(Cl)cc2)n1	.	.	.	.	.
O=[N+]([O-])c1ccc(Sc2cccc3cccnc23)cc1	.	.	83.6	.	.
Cn1c(=O)[nH]c(=O)c2c1nc(SCCN1CCCCC1)n2CCCc1ccccc1	.	.	.	.	.
CCc1nc(N2CCOCC2)c(C#N)c2c1CCCC2	.	.	77.8	.	-4.46
Cc1cccc(C)c1NC(=O)Cn1c(=O)n(CCCC(=O)NCc2ccco2)c(=O)c2sccc21	.	.	.	77.9	.
